The list is not random: actives were taken first. Their share in the collection is about 6.8%.
MK inhibit: S. pneumoniae mevalonate kinase inhibition; actives 0.48% (n = 65,000); purified MK, PK/LDH-coupled NADH absorbance 340 nm; inhibition, % at 10 µM;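 active = ranked among the strongest by inhibition in the single 10 µM screen, a fixed top-ranked set picked for dose follow-up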
Autofluor 339: intrinsic fluorescence of library compounds, ex339/em460 – biochemical, MLSMR library, data from DPM-DC assay, artefact control, profiling panel; compound autofluorescence, ex339/em460 nm, NADH buffer; stronger effect = higher value; 1 = no-compound wells, NADH background; fluorescence fold increase at 10 µM; actives 5.5% (n = 65,000);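 active = at 10 µM, mean starting fluorescence two-fold or more over control wells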;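 note: signal is the first read of a kinetic run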
A340 absorber: absorbance at 340 nm; AID 708; 65,000 tested, under 10 active; fold change at 10 µM; compound absorbance at 340 nm, fold over control;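 active = at 10 µM dose, initial 340 nm absorbance at least 2 fold that of control wells; inactive = change under 2 fold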;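 note: initial absorbance extrapolated from kinetic A340 decline of NADH oxidation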
Spn PMK inh: S. pneumoniae PMK inhibition; inhibition, % at 10 µM; AID 539; purified PMK, PK/LDH-coupled NADH absorbance 340 nm; actives 0.49% (n = 65,000);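 active = top-ranked compounds by inhibition in the single 10 µM screen, taking a fixed number of the strongest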
Spn DPM-DC inh: blocks S. pneumoniae diphosphomevalonate decarboxylase; purified DPM-DC, PK/LDH coupled NADH fluorescence; actives 0.49% (n = 65,000); calls only at 10 µM; AID 556;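 active = the 320 compounds with the highest percent inhibition in the single-dose primary screen, excluding strongly autofluorescent ones, cut at about 32% in these data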;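 note: kinetic rate of NADH fluorescence loss reporting ADP formed by the decarboxylase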
NADH coupling: inhibition of NAD/NADH coupling enzymes, library profiling; coupled PK/LDH NADH assays, four targets; IC50, µM (doses to about 10 µM); actives 0.02% (n = 65,000);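 active = single-dose screening hits from any of four coupled enzyme assays that gave an IC50 when retested across doses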;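 note: the DPM-DC format reads NADH fluorescence rather than 340 nm absorbance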
Of the large screens only hits and unclear results are named; the others gave an inactive call.

CCc1cc(/C(Cc2ccc3ccccc3n2)=N\O)c(O)cc1O	Spn DPM-DC inh active
CCOc1ccc(-n2ccnc2SCC(=O)NCc2ccc3c(c2)OCO3)cc1	none
CC1S/C(=C(\C#N)C(=O)NCc2ccco2)N(c2ccc(F)cc2)C1=O (centres undefined)	none
CC(C)Cc1nc(N2CCN(C(=O)Cc3ccccc3)CC2)c(C#N)c2c1COC(C)(C)C2	none
COc1c(F)c(F)c(C(=O)Nc2ccc(NC(=O)c3ccco3)cc2)c(F)c1F	none
COc1ccc(N2CCN(C(=O)c3cn(C4CCCC4)c(=O)c4c3c3ccccc3n4C)CC2)cc1	none
Cc1cc(-c2ccccc2)nc2cc(C(N)=O)nn12	Autofluor 339 2, Spn DPM-DC inh active
CCc1nc(N2CCOCC2)c(C#N)c2c1COC(C)(C)C2	Autofluor 339 3.72 (not shown: Spn DPM-DC inh)
COc1ccc(C)cc1NC(=O)c1cnc2sccn2c1=O	none
COc1ccc(-c2ccc(CCC(=O)O)n2C(C)C)cc1	Autofluor 339 2
Cc1cccn2c(=O)c3cc(C(N)=S)c(=N)n(CCCOC(C)C)c3nc12	Autofluor 339 2
c1ccc(-c2nc3nonc3c3nc4ccccc4n23)cc1	Autofluor 339 2.3, Spn DPM-DC inh active
CCOC(=O)Nc1sc2c(c1C(=O)OCC)CCC2	none
COC(=O)c1c(NC(=O)c2ccco2)sc(C(=O)Nc2ccc(F)cc2)c1C	Autofluor 339 3.9 (not shown: Spn DPM-DC inh)
Cc1ccc(-c2cnc(-c3ccncc3)o2)cc1	Autofluor 339 2.17 (not shown: Spn DPM-DC inh)
COc1ccccc1N1CCN(Cc2ccsc2)CC1	MK inhibit 42.0
O=C(NCc1ccccc1)N1CCC(n2cnc3cc(F)ccc32)CC1	none
CC(NC(=O)c1ccccc1O)c1ccccc1 (centres undefined)	Autofluor 339 2.2 (not shown: Spn DPM-DC inh)
CCOC(=O)N1CCC(NC(=O)c2cc3c(-c4ccc(OC)c(OC)c4)nn(C)c3s2)CC1	Autofluor 339 2.4
COCCCn1c(C)nc2c(c1=O)c1nc3ccccc3nc1n2CCc1ccccc1	Autofluor 339 2.43 (not shown: Spn DPM-DC inh)
O=C(NCc1ccc2c(c1)OCO2)c1c[nH]c2ccc(S(=O)(=O)N3CCOCC3)cc2c1=O	Autofluor 339 2.04
CCc1cc(C(=O)Cc2nc3ccccc3[nH]2)c(O)cc1O	Autofluor 339 2.29
COc1cc(OC)nc(NC(=O)NS(=O)(=O)c2ccc(OC(F)(F)F)cc2)n1	Spn PMK inh 25
COCCOC(=O)c1c(C)oc2ccc(NS(=O)(=O)c3ccc(F)cc3)cc12	Spn DPM-DC inh active
CCOC(=O)C1=C(C)Nc2ccccc2N=C1NC(=O)CCCN1C(=O)c2ccccc2C1=O	Spn PMK inh 27
O=C(COC(=O)C1CCN(S(=O)(=O)c2cccs2)CC1)c1cc2ccccc2o1	none
COc1ccc(-c2nnn(CCc3nn[nH]n3)n2)cc1OC	none
COc1ccc(NC(=O)c2oc3ccccc3c2NC(=O)c2ccco2)cc1	none
CN1CCN(c2nc(-c3ccccc3)c3cc(Cl)ccc3n2)CC1	none
COC(=O)c1[nH]c2ccc(C)cc2c1NC(=O)CN1CCN(C(=O)c2ccccc2)CC1	Autofluor 339 2.85 (not shown: Spn DPM-DC inh)
C[C@]12CC[C@@H]3c4ccc(OS(=O)(=O)O)cc4CC[C@H]3[C@@H]1CCC2=O	Spn PMK inh active
CCn1c(SCC(=O)N2CCOCC2)nc2c(c1=O)SC(C)C2 (centres undefined)	none
CCCS(=O)(=O)Nc1cc(C(F)(F)F)ccc1OCCOC	none
CC1(C2(O)CC(c3ccccc3)ON2)CCCCC1 (centres undefined)	none
Cc1cc(N2CCN(c3ccccn3)CC2)n2c(nc3ccccc32)c1C#N	Autofluor 339 2.24
Nc1ccc2oc(-c3cccc(Br)c3)nc2c1	Autofluor 339 2 (not shown: Spn DPM-DC inh)
CCOc1cc(C2Nc3ccccc3C(=O)N2c2ccccc2)ccc1O (centres undefined)	Autofluor 339 3.6 (not shown: Spn DPM-DC inh)
O=c1n(CCCN2CCN(c3cccc(Cl)c3)CC2)nc2ccccn12	Autofluor 339 2.37 (not shown: Spn DPM-DC inh)
COc1ccc(CN2CCN(c3cccc(C)c3C)CC2)cc1OC	MK inhibit 51
Cc1csc2ncc(C(=O)NC(C)c3ccccc3)c(=O)n12 (centres undefined)	Autofluor 339 2.1 (not shown: Spn DPM-DC inh)
